A selection follows.
aSyn 5UTR act: Activators via SNCA 5'UTR binding, MLPCN; alpha-synuclein 5'UTR reporter, activators screen; activity score, % (tested at 7.5 µM), hits read low; actives 7.1% (n = 300,000); in the data active = activity score below about -60%
Hits are given with their value; . = inactive.

SMILES	aSyn 5UTR act
CCOC(=O)c1ccc(OS(=O)(=O)c2ccccc2)c(OC)c1	-195
Nc1ccc2oc3ccccc3c2c1	-100.5
CCOc1ccc(NC(=O)c2nsc(Cl)c2Cl)cc1	-117
CCCNC(=O)C(=O)Nc1ccc(N(C)C)cc1	-126
COc1ccccc1C(=O)NNC(=O)c1cccc([N+](=O)[O-])c1	-62
Clc1ccc(-c2nc(C3CCCCC3)no2)cc1	-160
CCCN(CCC)c1ncnc2c1cnn2-c1ccc(OC)cc1	-77.0
COC(=O)c1ccc(COc2ccc(C(C)(C)C)cc2)o1	-167
Cc1cc(C)n(CCN(C)C(=O)CCc2nnc(CCC3CCCCC3)o2)n1	-145
COc1cc(C(=O)Nc2nc3ccc(C)cc3s2)ccc1OCc1c(C)noc1C	-99
CC1(C)Oc2ccc(NC(=O)c3ccco3)cc2O1	-168
Cc1ccc(Nc2n[nH]c(C)c2[N+](=O)[O-])c(C)c1	-65.8
Clc1ccc(-n2ncc3c(NCc4ccc5c(c4)OCO5)ncnc32)cc1	-81.0
Cc1cc(C)nc(SCC(=O)N2CCc3ccccc32)n1	-78
O=[N+]([O-])c1cc(-c2cnc3ccccc3n2)ccc1Oc1ccc(F)cc1	-150
COc1cccc(C(=O)NC(=O)Nc2cc(C)on2)c1	-94
CNC(=O)c1ccc(-c2cc(C(F)(F)F)nn2C)s1	-142.0
COc1cccc(NC(=O)CN(C)C(=O)CNC(=O)c2ccc(Oc3ccccc3)cc2)c1	-124
Cc1ccc(C(=O)CSc2nccn2-c2ccccc2)cc1	-94.8
O=C(OCc1ccc(C(=O)c2ccccc2)cc1)c1cccc(-c2nnc(-c3ccccc3)o2)c1	-80
CN(C)c1ccc(N=Nc2nc3ccccc3n2C)cc1	-117
COc1cccc(N2CCN(C(=O)c3ccc(CS(=O)c4ccc(C)cc4)o3)CC2)c1 (stereo not drawn)	.
O=c1c2c3c(sc2nc2n1N=C(c1cccs1)CS2)CCCC3	-166
Cc1ccc(-c2csc(Cc3nc(-c4ccc5c(c4)CCC(=O)N5)cs3)n2)cc1	-124
COc1cccc(NC(=O)COc2ccc3c(c2)CCC3)c1	-65
SMILES	aSyn 5UTR act
CCOc1ccc2oc(C(=O)Nc3ccc4c(c3)OCO4)c(C)c2c1	-176.2
CC(=O)Nc1ccc(Nc2ncnc3c2cnn3-c2ccccc2)cc1	-110
COCCC(=O)N1CCC(C(=O)Nc2ccc(Oc3ccccc3)nc2)CC1	-77
COc1ccccc1N1CCN(/N=C/c2ccc([N+](=O)[O-])cc2)CC1	-159.4
O=C1Nc2cc(C(=O)NCCCN3CCCC3)ccc2S/C1=C/c1ccccc1F	-106.0
COC(=O)c1ccc2c(c1)C(=O)/C(=C/c1ccc(O)cc1)O2	-118
O=C1Nc2ccccc2/C1=N/c1sc2c(c1C(=O)NCCc1ccccc1)CCCC2	-86.8
COC(=O)c1ccc2c(c1)C(C)(C)C(/C=C/c1ccc(OC)c(OC)c1OC)=[N+]2C	.
O=C(Nc1nnc(-c2ccccc2)o1)NC1CCCCC1	-80
COc1cccc(C2C(C#N)=C(N)OC(C(C)(C)C)=C2C#N)c1 (stereo not drawn)	-115
O=C(c1cc2ccccc2oc1=O)N(c1ccccc1)C1C=CS(=O)(=O)C1 (stereo not drawn)	-102.4
N#Cc1nc(/C=C/c2ccccc2)oc1NCCCN1CCOCC1	-82
Cc1ccc(OCC(=O)Nc2ccc3c(c2)OCO3)c(C)c1	-175
Cc1nc(NC(=O)/C=C/c2ccccc2)sc1C(=O)NCCO	-67
N/C(=N\OC(=O)c1ccc(Cl)cc1Cl)c1ccccn1	.
N/C(=N\OC(=O)c1cc([N+](=O)[O-])ccc1Cl)c1ccccn1	-82
O=C(N/N=C/c1c[nH]c2ccc(Br)cc12)c1ccccn1	-63
COC(=O)c1ccc(COc2ccc(CNCc3ccc(Cl)cc3)cc2)cc1	-92
Cc1ccc(C2/C(=C(/O)c3cnn(-c4ccccc4)c3C)C(=O)C(=O)N2CCCN2CCOCC2)o1 (stereo not drawn)	-111
Cc1cc(Cl)ccc1OCC(=O)N1CCCCC1	-108.3
C/C(=N\NC(=O)c1ccccc1F)c1cccc(NC(=O)c2ccc(C)cc2)c1	-74
COc1ccc(C)cc1N(C(=O)COc1ccccc1)c1nc2ccccc2s1	-92.5
O=[N+]([O-])c1ccc(O)c(/C=N/n2cnc3ccccc32)c1	-67
Oc1ccc(Cl)cc1-c1cc(-c2ccccc2)n[nH]1	-99
CC1CCCCN1Cc1c(O)ccc2c(=O)c(-c3ccc(Cl)cc3)coc12 (stereo not drawn)	-68
SMILES	aSyn 5UTR act
CN1CCN(c2nc(-c3ccc(Cl)s3)cs2)CC1	-84
O=C(CCc1ccccc1)Nc1ccc2ccccc2n1	-146.0
CCc1c(C)[nH]c(C(=O)OCc2ccccc2)c1C	-75
Cc1cc(C)cc(NC(=O)/C(C#N)=C/c2cn(CC(=O)NCc3ccco3)c3ccccc23)c1	.
CSc1ccccc1NC(=O)COc1ccccc1C	-107
CCCC(=O)Nc1ccc(NC(=O)c2ccccc2F)cn1	-90.4
O=C(NC(=S)Nc1ccccn1)c1ccc([N+](=O)[O-])cc1	-119
CCCN1CCC(=NNc2ccc(S(=O)(=O)N(CC)CC)cc2[N+](=O)[O-])CC1	.
CN1C(=O)/C(=C/C=C2\SCCN2C)N(C)C1=S	-177
COC1c2ccccc2C(=O)N1CCc1ccc(Cl)cc1 (stereo not drawn)	-73
O=C(NC(=S)Nc1ccccn1)c1ccccc1	-133
CCOc1ccc2nc(N3CCCC(C(=O)N4CCN(CC)CC4)C3)sc2c1 (stereo not drawn)	-96.3
COc1ccc(N2C(=S)NC3N2C(=S)NC3(C)c2ccccc2)cc1 (stereo not drawn)	-93
NS(=O)(=O)c1ccc(N=Nc2ccc(O)c3ncccc23)cc1	.
